Hit rate of the full screen: of about 310,000 compounds, about 14,000 (4.5%) showed an effect of 50% or more. The effect is printed as a negative number. The sample as a whole holds a higher share of strong results than the screen did.
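Further: peak tail current of the secondary pulse compared with the same well before compound.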

Chain of human ether-à-go-go-related gene (hERG) potassium channel (Q12809 whole entry, looked up): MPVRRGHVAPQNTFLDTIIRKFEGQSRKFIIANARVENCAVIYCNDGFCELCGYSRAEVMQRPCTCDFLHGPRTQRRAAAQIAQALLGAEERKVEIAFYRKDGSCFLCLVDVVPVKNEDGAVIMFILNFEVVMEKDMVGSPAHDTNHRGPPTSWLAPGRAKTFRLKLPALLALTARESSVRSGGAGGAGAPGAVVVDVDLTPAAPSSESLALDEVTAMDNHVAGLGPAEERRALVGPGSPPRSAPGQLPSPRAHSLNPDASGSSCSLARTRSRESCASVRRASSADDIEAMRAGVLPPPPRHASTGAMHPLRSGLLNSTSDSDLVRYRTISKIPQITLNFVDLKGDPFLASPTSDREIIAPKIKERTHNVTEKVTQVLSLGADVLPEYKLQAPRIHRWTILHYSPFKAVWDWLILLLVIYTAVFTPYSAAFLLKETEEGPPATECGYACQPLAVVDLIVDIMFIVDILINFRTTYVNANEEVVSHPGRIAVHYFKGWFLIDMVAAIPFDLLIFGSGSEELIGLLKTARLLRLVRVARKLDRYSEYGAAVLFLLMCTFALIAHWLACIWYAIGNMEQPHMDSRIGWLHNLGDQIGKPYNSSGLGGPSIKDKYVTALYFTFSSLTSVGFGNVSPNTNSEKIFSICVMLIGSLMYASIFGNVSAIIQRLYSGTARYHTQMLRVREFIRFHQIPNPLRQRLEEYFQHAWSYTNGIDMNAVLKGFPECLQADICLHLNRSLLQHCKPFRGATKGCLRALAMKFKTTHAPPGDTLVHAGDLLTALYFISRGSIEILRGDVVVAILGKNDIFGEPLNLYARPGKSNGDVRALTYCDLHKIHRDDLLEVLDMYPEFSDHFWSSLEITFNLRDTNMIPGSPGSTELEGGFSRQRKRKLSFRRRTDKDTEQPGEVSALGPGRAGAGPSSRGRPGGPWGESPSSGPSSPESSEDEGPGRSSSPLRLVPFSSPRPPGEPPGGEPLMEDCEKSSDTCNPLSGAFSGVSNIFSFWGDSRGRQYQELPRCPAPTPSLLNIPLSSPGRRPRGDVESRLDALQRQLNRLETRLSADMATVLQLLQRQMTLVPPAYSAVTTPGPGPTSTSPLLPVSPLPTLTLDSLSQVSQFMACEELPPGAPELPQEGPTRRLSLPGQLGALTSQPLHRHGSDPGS

This test addresses human ether-à-go-go-related gene (hERG) potassium channel (human, UniProt Q12809). Briefly: primary screen, population patch clamp on CHO cells stably expressing hERG; higher = less effect of the substance.
As to `CC(C)(C)OC(=O)N1CC(O)CC1C(=O)OCC(=O)c1ccc(-c2ccccc2)cc1` (stereo not drawn), the “hERG current change (%, negative = inhibition) at 10uM” value is 32%. `COC(=O)c1cc2c(ccn2-c2ccc(F)cc2)n1CC(=O)N1CCN(C(=O)c2ccco2)CC1`: the “hERG current change (%, negative = inhibition) at 10uM” value is recorded as -66.6%. With `O=c1ccc(-c2ccc(S(=O)(=O)N3CCN(c4cccc(Cl)c4)CC3)o2)n[nH]1` the figure was 10%; with `C=CCNC(=O)C1CCCN(S(=O)(=O)c2ccc(-n3cnnn3)cc2)C1` (stereo not drawn), -27.5%; with `S=C(Cc1ccc(Cl)cc1)N1CCOCC1`, 11.1%. On to `O=C(Nc1ccccc1-c1nnn(CC(=O)N2CCc3ccccc3C2)n1)C1CCC1`, for which the “hERG current change (%, negative = inhibition) at 10uM” value is given as -52.8%.

In the case of `COc1cccc2cc(C(=O)N3CCN(C(=O)c4ccccc4)CC3)c(=O)oc12`, the “hERG current change (%, negative = inhibition) at 10uM” value is 7.71%. With `CCOc1cccc(-c2cc(=O)[nH][nH]2)c1` the figure was 1.58%; with `CC(=O)c1cccc(CN2CCCC(C(=O)Nc3cccc(-n4cccn4)c3)C2)c1` (stereo not drawn), -23.9%. As for `COc1ccc(C(=O)NC2CCN(C(=S)Nc3cccc(C)c3C)CC2)cc1`, the “hERG current change (%, negative = inhibition) at 10uM” value is listed as 0.204%. With `O=C1c2ccccc2C(=O)C1c1ccc(Cl)cc1` the figure was 8.89%; with `COc1ccc(C(C)N2CC34C=CC(O3)C(C(=O)O)C4C2=O)cc1` (stereo not drawn), 8.42%.

Regarding `Cc1c(C)[n+](=O)c(-c2ccc(Br)cc2)c(C)n1[O-]`, the “hERG current change (%, negative = inhibition) at 10uM” value was determined as 13.1%. Turning to `Cc1cc(OC(=O)CCCNC(=O)OC(C)(C)C)c2c3c(c(=O)oc2c1)CCC3`, the “hERG current change (%, negative = inhibition) at 10uM” value was -9.18%.

With `COC(=O)C1=NN(c2ccc(OC)cc2)C2C(=O)N(c3ccccc3OC)C(=O)C12` (stereo not drawn), the “hERG current change (%, negative = inhibition) at 10uM” value is on record as 10.7%. The value for `CCS(=O)(=O)c1ccc(O)c(NC(=O)COc2ccc(OC)cc2)c1` was 1.82%.

Turning to `CCOc1ccc(-n2nnc3c(=O)n(CC(=O)N4CCCc5ccccc54)cnc32)cc1`, the “hERG current change (%, negative = inhibition) at 10uM” value was determined as -4.52%. With `O=C(CCC(=O)Nc1cccc(C(F)(F)F)c1)NCC1CCCO1` (stereo not drawn) the figure was 11.1%; with `Cc1ccc(NC(=O)CSc2nnc(CNC(=O)c3cccs3)o2)c(C)c1`, 6.79%. As for `CC(C)(C)c1cc(CP(=O)(c2ccccc2)c2ccccc2)cc(C(C)(C)C)c1O`, the “hERG current change (%, negative = inhibition) at 10uM” value is 14.7%. As to `CCOC(=O)N1CCN(c2c(NCCCOC(C)C)c(=O)c2=O)CC1`, the “hERG current change (%, negative = inhibition) at 10uM” value was found to be -19.7%.

As for `COc1ccc(CN2C3CCC2CC(NC(=O)c2cc(OC)c(OC)c(OC)c2)C3)cc1` (stereo not drawn), the “hERG current change (%, negative = inhibition) at 10uM” value was found to be -31.6%. The value for `Cl.O=C(CN1CCCC1)N1c2ccccc2Sc2ccc(Cl)cc21` was 0.273%; that for `CCOC(=O)C1(Cc2cccc(OC)c2)CCN(Cc2ccc3c(c2)OCCO3)CC1` was -38%; that for `COC(=O)c1ccc(NC(=O)c2ccccc2N(C)S(=O)(=O)c2ccccc2)cc1` was 16.3%. For `COc1cc2cc(CCOC(=O)c3ccc(C#N)cc3)oc(=O)c2cc1OC`, the “hERG current change (%, negative = inhibition) at 10uM” value stood at -37.9%.

In the case of `Cn1c(=O)c2c(nc(CN3CCOCC3)n2CCN2CCOCC2)n(C)c1=O`, the “hERG current change (%, negative = inhibition) at 10uM” value is recorded as 3.09%. As for `O=C(NCCN1C(=O)S/C(=C\c2ccccc2F)C1=O)C1CCN(S(=O)(=O)c2cccs2)CC1`, the “hERG current change (%, negative = inhibition) at 10uM” value is -57.2%. In the case of `O=C(Nc1ccccc1N1CCN(C(=O)c2ccccc2)CC1)c1cccc(Cl)c1`, the “hERG current change (%, negative = inhibition) at 10uM” value is reported as -67.8%. The value for `COc1cc(NC(=O)Cc2cccs2)c(C(=O)O)cc1OC` was 21.7%. In the case of `CCOCCCNC(=O)c1ccc(-n2c(=S)[nH]c3ccccc3c2=O)cc1`, the “hERG current change (%, negative = inhibition) at 10uM” value is recorded as 10.8%. For `Cc1ccccc1-c1nc(CN2CCC(C(=O)N3CCC(C(N)=O)CC3)CC2)c(C)o1`, the “hERG current change (%, negative = inhibition) at 10uM” value is recorded as 2.7%. Consider `CCOc1cc(/C=N/NC(=O)c2nn(C)cc2Br)ccc1OCc1ccccc1`, for which the “hERG current change (%, negative = inhibition) at 10uM” value is 5.59%. As for `O=c1[nH]c(CN2CCN(S(=O)(=O)c3ccc4ccccc4c3)CC2)nc2ccccc12`, the “hERG current change (%, negative = inhibition) at 10uM” value is on record as 2.03%. With `CCN1CCN(C(c2cccs2)C(C)NC(=S)NC2CCCCC2)CC1` (stereo not drawn) the figure was -60.8%; with `N/C(=N\OC(=O)C(c1ccccc1)c1ccccc1)c1ccccn1`, 8.35%.

As to `COc1cccc(C(=O)C2CCCN(CC3=Cc4cc(OC)ccc4OC3)C2)c1` (stereo not drawn), the “hERG current change (%, negative = inhibition) at 10uM” value is given as -56.6%.

`COc1ccc(CN(C)C(C)C(=O)Nc2ccc(S(=O)(=O)N3CCCCC3)cc2)cc1F` (stereo not drawn): the “hERG current change (%, negative = inhibition) at 10uM” value is -19.7%.

Turning to `CC(Sc1nnc2ccccn12)C(=O)Nc1ccc(Cl)cn1` (stereo not drawn), the “hERG current change (%, negative = inhibition) at 10uM” value is given as -1.5%. On to `CC(=O)c1cccc(CN2CCN(Cc3ccc(C)cc3)C(CCO)C2)c1` (stereo not drawn), for which the “hERG current change (%, negative = inhibition) at 10uM” value is listed as -69%.

Consider `Cc1cc(C)c(C#N)c(SCc2nnc(-c3ccccc3)o2)n1`, for which the “hERG current change (%, negative = inhibition) at 10uM” value was -0.532%. For `Cc1ccc(S(=O)(=O)n2c(C)nc3cc(C)ccc32)cc1`, the “hERG current change (%, negative = inhibition) at 10uM” value was -3.01%.

Consider `Cc1cc(NC(=O)CCN2CCC(C(N)=O)CC2)ccc1Br`, for which the “hERG current change (%, negative = inhibition) at 10uM” value is -26.7%. With `COc1ccc(CC(=O)NNC(=O)c2ccncc2)cc1` the figure was 29.1%; with `O=C(NC1CCCCCC1)c1ccc(CS(=O)(=O)Cc2ccc(F)cc2)o1`, 3.52%; with `Cc1ccc(CN2CCN(/N=C/c3cccs3)CC2)cc1`, -38%. As for `O=C(c1cccc(NS(=O)(=O)c2cccc(F)c2)c1)N1CCN(c2ccccc2)CC1`, the “hERG current change (%, negative = inhibition) at 10uM” value was -8.41%.

In the case of `Cc1cccc(NC(=O)NCC(c2ccc(F)cc2)N2CCN(C)CC2)c1` (stereo not drawn), the “hERG current change (%, negative = inhibition) at 10uM” value is -42.6%. The value for `Cc1ccccc1OCC(=O)N/N=C/c1cccn1C` was 7.04%.

For the compound `Cc1ccc(NCc2nnc(SCc3ccc(C#N)cc3)n2Cc2ccco2)c(C)c1`, the “hERG current change (%, negative = inhibition) at 10uM” value is recorded as -70.8%.

`O=C(COc1ccccc1Cl)Nc1ccc(CN2CCCCC2)cc1`: the “hERG current change (%, negative = inhibition) at 10uM” value is -33.7%. With `O=S1OCCN1c1ccccc1` (stereo not drawn) the figure was 10.4%; with `COc1ccccc1N1CCN(CCCNC(=O)Nc2ccccc2)CC1`, -59.8%; with `O=C(NCCCOc1cccc(CN2CCCCC2)c1)c1ccc(Cl)c(Cl)c1.O=C(O)C(=O)O`, -60.8%. With `O=C(NC1CCN(S(=O)(=O)c2cccc(F)c2)CC1)c1ccc(F)cc1` the figure was 14.6%; with `CCOC(=O)c1ccc(Cl)c(NC(=O)c2ccc(-c3ccccc3)cc2)c1`, 1.02%.

In the case of `CCOc1ccc2nc(C)cc(Nc3cccc([N+](=O)[O-])c3)c2c1.Cl`, the “hERG current change (%, negative = inhibition) at 10uM” value was -30.4%. For `CN(C)C(CNC(C(=O)Nc1ccc(F)cc1)c1ccccc1)c1ccccc1` (stereo not drawn), the “hERG current change (%, negative = inhibition) at 10uM” value was -70.6%.

Turning to `O=C(NCc1ccco1)Nc1ccc2nsnc2c1`, the “hERG current change (%, negative = inhibition) at 10uM” value was 10.7%. Take `COCCC(=O)N1CCC(Oc2ccc(C(=O)NCc3ccon3)cc2)CC1`: the “hERG current change (%, negative = inhibition) at 10uM” value is 3.38%. In the case of `Cc1ccc2c(c1)c(N=NC(N)=S)c(O)n2Cc1ccccc1`, the “hERG current change (%, negative = inhibition) at 10uM” value is reported as -1.71%.

On to `CC(=O)N1CCC(=NNc2ncc(C(F)(F)F)cc2Cl)CC1`, for which the “hERG current change (%, negative = inhibition) at 10uM” value turned out to be 2.73%. With `Cc1nc(Nc2nc3ccccc3o2)nc(C)c1C` the figure was 10.3%; with `CC1CCCN1CC#CC(O)(c1ccccc1)c1ccccc1.Cl` (stereo not drawn), -60.7%; with `CCN(CC(=O)NCc1ccc(Cl)cc1)C(=O)CCc1ccccc1`, -58.7%.

As to `COC(=O)c1ccccc1NC(=O)CN1CCN(Cc2ccccc2)CC1`, the “hERG current change (%, negative = inhibition) at 10uM” value is recorded as -74.5%. The value for `Cc1ccc(C(=O)N/C(=C\c2ccccc2)C(=O)NCc2ccncc2)cc1` was -71.2%; that for `O=C(CSc1nnc(-c2ccco2)n1Cc1ccccc1)NC(=O)NCc1ccco1` was -74.7%. The value for `COc1ccccc1CN(C)S(=O)(=O)c1cccs1` was 4.72%; that for `O=[N+]([O-])c1cc([N+](=O)[O-])c2nonc2c1Nc1ccccc1O` was 10.3%. Consider `CCn1nc(C)c(CN2CCC(n3nccc3NC(=O)CCCc3ccccc3)CC2)c1C`, for which the “hERG current change (%, negative = inhibition) at 10uM” value is -60.1%. With `O=C(CSc1nccn1-c1ccc(Cl)cc1)N1CCCc2ccccc21` the figure was -11.7%; with `CCCn1c(NCc2cccc(OC)c2O)nc2ccccc21`, -18.1%.

`Cn1cc(CN2CCC(n3nccc3NC(=O)CCOc3ccccc3)CC2)cn1`: the “hERG current change (%, negative = inhibition) at 10uM” value is recorded as 17.1%. The value for `CC(C)Cn1c(N)c(C(=O)COC(=O)c2ccc(O)cc2O)c(=O)n(C)c1=O` was 8.34%. For `CN(Cc1ccc(OC(F)F)cc1)C(=O)c1ccccc1Sc1ccccc1C#N`, the “hERG current change (%, negative = inhibition) at 10uM” value is reported as -60.5%. The value for `CC(C)CCNC(=O)CCCc1ccccc1` was 14.5%; that for `CCCCOc1ccc(C(=O)N/C(=C/C=C/c2ccccc2)C(=O)NCCCO)cc1` was -28.7%; that for `COc1ccc(S(=O)(=O)N(CC(=O)NCc2ccncc2)c2ccc(C)cc2)cc1OC` was -6.77%. With `COCCNC(C(=O)Nc1cc(Cl)cc(Cl)c1)c1ccccc1` (stereo not drawn) the figure was -16.4%; with `Cn1cc(C(=O)N2CCN(c3cccc(Cl)c3)CC2)c(=O)c2cc(S(=O)(=O)N3CCOCC3)ccc21`, -17.6%; with `CCOC(=O)N1CCN(c2c(N3CCN(c4ccc(OC)cc4)CC3)c(=O)c2=O)CC1`, -46.6%. Take `COC(=O)CP(=O)(c1ccccc1)c1ccccc1`: the “hERG current change (%, negative = inhibition) at 10uM” value is listed as 15.2%. With `COc1cc(C(=O)Nc2ccccc2N2CCOCC2)ccc1OCc1c(C)noc1C` the figure was -28.8%; with `CN(CC(=O)Nc1ccc(Cl)c(Cl)c1)Cc1nnc(-c2ccc(F)cc2)o1`, -63.3%; with `Brc1ccc(-c2ccccc2)cc1`, 0.132%. The value for `COc1nc(NC(C)=O)nc(C)c1Br` was -1.69%. With `CC(=O)N/C(=C/c1ccc2c(c1)OCO2)C(=O)O` the figure was -2.32%.

Consider `COc1cc2c(cc1OC)C(C)N(C(=O)Nc1ccc(F)cc1)CC2` (stereo not drawn), for which the “hERG current change (%, negative = inhibition) at 10uM” value is given as 10.6%. With `CCCc1cc(C(=O)Nc2ccc(C(=O)OC)cc2)cs1` the figure was 5.28%.

Turning to `O=C(Nc1ccccc1Cl)NC1(C(=O)N2CCOCC2)CCCCC1`, the “hERG current change (%, negative = inhibition) at 10uM” value is listed as 17.5%. As for `CN(Cc1ccc(OC(F)F)cc1)C(=O)c1ccc2nccnc2c1`, the “hERG current change (%, negative = inhibition) at 10uM” value is given as -67.8%. Turning to `Cn1cc(C=C2C(=O)OC3(CCCCC3)OC2=O)c2ccccc21`, the “hERG current change (%, negative = inhibition) at 10uM” value turned out to be 9.19%.

These data come from article PMC4336329 (PLoS ONE, 2015).
